Out of some 69,000 compounds screened, about 8,600 (12%) showed an effect of 50% or more. This is one part of a sample in which strong results are shown more often than they occur.
test system: Plasmodium berghei; assay: Screen against P. berghei liver stage (PbLuc), transformed with Luciferase, at 10uM; format: functional, HepG2; conditions: tested at 10 uM

Row | Structure (SMILES) | INHIBITION [%]
1 | COc1cc(CN2CCn3c(CO)nnc3C2)ccc1OC(C)C | 35.2
2 | CNC(=O)N1CCc2cc(C(=O)NCC3CC3)c(NC(C)C)nc2CC1 | -114
3 | c1cc(CN2CCCC2)cc(-n2ccnc2-c2ccncc2)c1 | 22.7
4 | O=C(C1CCOCC1)N1CCCC1c1cncc(CN2CCCC2)n1 (stereo not given) | 41.5
5 | CCc1nccn1C1CCCN(C(=O)c2ccnc(N(C)C)c2)C1 (stereo not given) | 65.85
6 | Cc1cccc(CNC(=O)c2cccnc2N)c1 | 44.1
7 | O=C1NC2(CCN(Cc3ccccc3Cl)CC2)CC1c1ccccc1 (stereo not given) | 68.4
8 | CCN1CCN(C(C)CNC(=O)Nc2cnn(CC)c2)CC1 (stereo not given) | 44.1
9 | Cc1n[nH]c(CCC(=O)N2CCOC(Cc3ccccc3)C2)c1C (stereo not given) | 7.19
10 | COCC(=O)N1CCCC1c1cc(Nc2nnc(C)s2)nc(C)n1 (stereo not given) | 18.2
11 | COc1ccc(C(=O)Nc2n[nH]c(C3CCCO3)n2)cc1 (stereo not given) | 32.3
12 | CCn1c(-c2ccccc2)nn(CC(=O)NCCc2ccc(C)o2)c1=O | -19.1
13 | O=c1[nH]c(N2CCCCC2)nc2c1CCN(Cc1cccnc1)C2 | 8.72
14 | COCC(=O)N1CCO[C@H]2[C@H](OC)CC[C@@H]21 | 50
15 | O=C(c1ccc[nH]1)N1CCCC1c1nc(-c2ccccc2)n[nH]1 (stereo not given) | -1.76
16 | CN1CCN(c2ccccc2NC(=O)NCCc2ccc(O)cc2)CC1 | 35.1
17 | c1cc2nc(C3CCNCC3)nn2cc1NC1CCC1 | 40.3
18 | Cc1cnc(CN2CCN(c3ccnc(-c4ccccc4)n3)CC2)cn1 | 47.2
19 | Nc1nc2c(c(=O)[nH]1)CCN(C(=O)c1ccccc1N1CCCC1)C2 | 8.24
20 | Cc1ccc(Nc2nccc(C3CCCN(CC(=O)N(C)C)C3)n2)nc1 (stereo not given) | 79.6
21 | COc1ccc(CCNC(=O)NCC(O)c2cccc(F)c2)cc1 (stereo not given) | 12.7
22 | COc1ccccc1-c1cc(C(=O)N2CCCC2)c2cnn(C)c2n1 | 44.1
23 | Cc1noc(C)c1CN(C)C(=O)NC(C)Cc1ccco1 (stereo not given) | 53.3
24 | O=C(CCc1cccs1)N1CCC(N2CCNC2=O)CC1 | 27.8
25 | CCc1nc(Cn2nc(COC)oc2=O)cs1 | 49.9
26 | Fc1cnc(N2CC[C@@H]3O[C@H](COCc4ccccn4)CC[C@@H]32)nc1 | -21.7
27 | CCS(=O)(=O)CC(=O)NC1CCc2nccn2C1 (stereo not given) | 36.3
28 | O=C(Cn1nc(Br)nc1Br)N1CCOCC1 | 15.5

Row | Structure (SMILES) | INHIBITION [%]
29 | CNc1ccc(CC2CCCN(C(=O)c3cnco3)C2)nn1 (stereo not given) | 1.11
30 | CCOCC1CN(C(=O)c2cscn2)Cc2cn(C)nc21 (stereo not given) | 17.1
31 | CCNC(=O)N1CCC(NC(=O)NCCc2ccc(C)cc2C)C1 (stereo not given) | 51.7
32 | CNS(=O)(=O)c1cccc(CNc2ccc(C#N)cn2)c1 | -14.9
33 | CC(C)CC(=O)N1CCC2(CC1)OC(C(N)=O)Cn1ccnc12 (stereo not given) | 7.7
34 | COCCC(=O)N1C[C@@H](c2cccc(OC)c2)[C@@]2(CCCCC(=O)N2)C1 | 3.48
35 | COc1cccc(OC)c1C(=O)N1CC(=O)N(C2CCC2)CC(O)C1 (stereo not given) | 4.82
36 | O=C(NCC1CCN(Cc2cc3ccccc3[nH]2)C1)c1ccsc1 (stereo not given) | 40.8
37 | COCCCC1CCCN(C(=O)CCc2csc(N)n2)C1 (stereo not given) | 35.8
38 | CN(C)CC1(O)CCN(C(=O)Cc2ccc3c(c2)CCC3)C1 (stereo not given) | 19.5
39 | CCOc1ncccc1NC(=O)NC1CCN(S(C)(=O)=O)CC1 | 44.8
40 | CN(C)Cc1cn2c(n1)CN(CC1CCCC1)CC2 | 29
41 | Cc1cccc(OCC(=O)NS(=O)(=O)Cc2ccccc2)c1 | 22.9
42 | CNC(=O)[C@H]1CO[C@H]2CCN(Cc3ccc4ccccc4n3)C[C@H]2C1 | 50
43 | Cc1cc(CNC(=O)N2CCN(c3nc(C)c(C)s3)CC2)no1 | 42.6
44 | Cc1noc(-c2cnc(NC3CC3)nc2-c2ccco2)c1C | 7.9
45 | O[C@]12CCNC[C@H]1CN(c1nccc3ccccc13)CC2 | 53.9
46 | Cc1ccoc1C(=O)NCC(c1ccccc1Cl)N1CCOCC1 (stereo not given) | 30.5
47 | O=C(NCCCn1nc2ccccn2c1=O)NC(C1CC1)C1CC1 | 16.3
48 | Cc1cc(N2CCCC2c2nnc3n2CCCCC3)nc(N)n1 (stereo not given) | 63.6
49 | CCNC(=O)NC1CCC(Oc2ccccc2C#N)CC1 (stereo not given) | 40.2
50 | CN1CCCC[C@@H]2[C@H]1[C@@H](c1ccccc1)CCN2S(=O)(=O)N1CCCC1 | 61.7
51 | Cc1ccc(CN2CC[C@H]3OCC[C@@H](C(=O)NCC4CC4)[C@@H]3C2)s1 | 5.96
52 | COCc1noc(CN2CCCCC2CCc2cccs2)n1 (stereo not given) | 51.2
53 | O=C1C[C@H]2[C@H](CCN2C(=O)c2ccno2)N1CC1CC1 | 41.4
54 | Cn1cccc1C(=O)N1CCC2(CCCN2c2ncccn2)CC1 | -2.41
55 | CC(C)N1C(=O)CN(CCOCCO)CC1(C)C | 23.1
